Experimental findings from PubChem BioAssay (NCI) are described below.

This is part of a sample that, as a whole, favours compounds with a hit. Of some 79,000 tested, about 15% had one in any assay. Unmarked numbers belong to inactive results. Active and inactive are the calls of the source. Rule as the data show it: active = growth inhibition above about 70%; inactive = the rest.

A short description of experiment [1]: NCI Yeast Anticancer Drug Screen. Data for the rad50 strain (AID 155).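 Also: 0% = growth of vehicle-only cultures of the same strain.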 Particulars: S. cerevisiae rad50 strain growth inhibition; at 50.0 µM; active compounds read high. Put shortly: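 Inhibition values express reduced yeast growth in compound-treated cultures relative to vehicle-treated controls.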
Experiment [2] in a line: NCI Yeast Anticancer Drug Screen. Data for the mec2-1 strain (AID 157). The settings on record: S. cerevisiae mec2-1 strain, at 50.0 µM, active compounds read high. The method in brief: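 Compounds were applied to mec2-1 yeast cells. Their growth was then compared with that of vehicle-treated cultures to give growth inhibition.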
Experiment [3] in a line: NCI Yeast Anticancer Drug Screen. Data for the sgs1 mgt1 strain (AID 161).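 Also: 0% = growth of cultures given vehicle only.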 Particulars: S. cerevisiae sgs1 mgt1 strain, at 50.0 µM, active compounds read high. The method in brief: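 This yeast growth screen uses a strain with defined DNA-repair lesions; compound-treated growth is compared with vehicle-treated growth.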
A short description of experiment [4]: NCI Yeast Anticancer Drug Screen. Data for the cln2 rad14 strain (AID 165).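 Also: 0% = growth equal to vehicle treated cultures.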 The settings on record: S. cerevisiae cln2 rad14 strain, at 50.0 µM, active compounds read high. The method in brief: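 Strain: cln2 rad14 yeast, altered in cell cycle control and DNA damage repair. Read-out: growth inhibition vs vehicle.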
A short description of experiment [5]: NCI Yeast Anticancer Drug Screen. Data for the bub3 strain (AID 167). The settings on record: S. cerevisiae bub3 mutant strain, at 50.0 µM, active compounds read high. The method in brief:
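Steps: expose the mutant yeast strain to compound; grow alongside vehicle-treated cultures; measure growth; express inhibition against the vehicle cultures.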

Experiment [6] is described as follows: NCI Yeast Anticancer Drug Screen. Data for the mlh1 rad18 strain (AID 175). Particulars: S. cerevisiae mlh1 rad18 strain growth inhibition; at 50.0 µM; active compounds read high. Put shortly: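 A repair-deficient yeast strain is exposed to test compound, and growth is scored relative to vehicle-treated controls.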

As for `Cc1ccc2ccccc2c1Br`, the growth inhibition is -4.55% in experiment [1]; -0.85% in experiment [2]; 1.6% in experiment [3]; -14.8% in experiment [4]; -3.2% in experiment [5]; -8.55% in experiment [6].
Regarding `CC(=O)C(C(C)=O)C(C(C)=O)C(C)=O.[Cu]`, the growth inhibition is -26.8% in experiment [1]; -11.3% in experiment [2]; -21.1% in experiment [3]; -10.4% in experiment [4]; -18.4% in experiment [5]; -22.1% in experiment [6].
Turning to `Cc1ccsc1C(=O)C(CC(=O)c1cccs1)c1ccsc1` (stereo not given), the growth inhibition in experiment [1] was -5.45%; in experiment [2] it was -8.45%; in experiment [3] it was -0.9%; in experiment [4] it was 17.3%; in experiment [5], 25.4%; in experiment [6], 16.4%.
Consider `COc1cccc(C(Nc2nncs2)Nc2nncs2)c1`, for which the growth inhibition in experiment [1] is 3.1%; in experiment [2], -9.2%; in experiment [3] it was -8.45%; in experiment [4], 13.9%; in experiment [5], -20.3%; in experiment [6], 16.1%.
As for `CCc1nc(N)nc(N)c1-c1ccc2c(c1)nnn2C`, the growth inhibition in experiment [1] is 19.9%; in experiment [2] it was 14.8%; in experiment [3], 9.05%; in experiment [4], -9.75%; in experiment [5], 11.6%; in experiment [6], 17.9%.
For `NCCS/C=C\C(=O)OCc1ccc(Br)cc1`, the growth inhibition is 31.6% in experiment [1]; 4.4% in experiment [2]; 9.65% in experiment [3]; 6.45% in experiment [4]; 19.1% in experiment [5]; 54.1% in experiment [6].
For the compound `COc1cc(C(=O)C/C(CCC(=O)Nc2ccc(Cl)cc2Cl)=N/Nc2nnc(C)n2N)ccc1O`, the growth inhibition was -19.6% in experiment [1]; -4.2% in experiment [2]; -25.6% in experiment [3]; 13.4% in experiment [4]; 7.1% in experiment [5]; -5.05% in experiment [6].
Consider `O=C(Nn1c(=S)[nH][nH]c1=S)c1ccccc1`, for which the growth inhibition in experiment [1] was 17.1%; in experiment [2], -4.05%; in experiment [3], -2.35%; in experiment [4] it was -12.2%; in experiment [5], -14.5%; in experiment [6], 21.4%.
In the case of `Cc1ccc(N=Nc2c(C)nn(C(=S)S)c2C)cc1`, the growth inhibition is 71.9% (active) in experiment [1]; 39.4% in experiment [2]; 90% (active) in experiment [3]; 35.8% in experiment [4]; 83.3% (active) in experiment [5]; 96.2% (active) in experiment [6].
On to `CC(=O)N1C(NN(C)C)CCN1c1ccccc1` (stereo not given), for which the growth inhibition in experiment [1] is 36%; in experiment [2] it was -28.9%; in experiment [3], 13.6%; in experiment [4], -4.75%; in experiment [5], -22.5%; in experiment [6] it was 2.95%.
Regarding `C=C(C)COC1CCCCO1` (stereo not given), the growth inhibition in experiment [1] is -3.75%; in experiment [2] it was -15.1%; in experiment [3], -36.7%; in experiment [4], 14.7%; in experiment [5] it was -42.3%; in experiment [6], -39.1%.
`CC(=O)OCCc1ccc2c(c1)OCO2`: the growth inhibition in experiment [1] is -0.1%; in experiment [2] it was -11.8%; in experiment [3] it was 6.05%; in experiment [4], -30.9%; in experiment [5] it was -16.9%; in experiment [6], -6.15%.
With `C/C(C#CC1=CCCCC1)=N\Nc1ccc([N+](=O)[O-])cc1[N+](=O)[O-]`, the growth inhibition in experiment [1] was -3.45%; in experiment [2], -24.4%; in experiment [3] it was -8.1%; in experiment [4], -4.3%; in experiment [5], -7.75%; in experiment [6] it was 1.1%.
Turning to `C=C(Cl)/C(=C\Cl)CCC(Cl)C(C)C` (stereo not given) (tested in a mixture with another compound), the growth inhibition in experiment [1] was 68.5%; in experiment [2], 78% (active); in experiment [3], 91% (active); in experiment [4], 72% (active); in experiment [5], 90.8% (active); in experiment [6] it was 89.3% (active).
As to `COc1ccc(CC[N+]2=Cc3cc(OC)c(OC)cc3CC2)cc1OC`, the growth inhibition in experiment [1] is -0.9%; in experiment [2], -2.8%; in experiment [3] it was 12.6%; in experiment [4], 13.3%; in experiment [5], 2.7%; in experiment [6], 15.5%.
Regarding `C1=Nc2ccccc2/C1=C/c1cccs1`, the growth inhibition was 35.5% in experiment [1]; 37% in experiment [2]; 12.1% in experiment [3]; -47.4% in experiment [4]; 13% in experiment [5]; 48.8% in experiment [6].
For `CC1CCCCC1(O)C(C(=O)O)c1ccccc1` (stereo not given), the growth inhibition is -8.1% in experiment [1]; -9.85% in experiment [2]; 0.3% in experiment [3]; -1.95% in experiment [4]; -22% in experiment [5]; -29.6% in experiment [6].
Turning to `CC(C)[C@@H]1CC[C@@H](C)C[C@H]1OC(=O)/C=C1\C(C(=O)O[C@@H]2C[C@H](C)CC[C@H]2C(C)C)[C@H]2C=C[C@@H]1O2` (stereo not given in full), the growth inhibition in experiment [1] is -6.15%; in experiment [2] it was -13.6%; in experiment [3] it was -9.35%; in experiment [4] it was -25.1%; in experiment [5], -27.1%; in experiment [6], 6.5%.
With `CC(C)C(Br)C(=O)N1CCOCC1` (stereo not given), the growth inhibition in experiment [1] was -0.4%; in experiment [2] it was -17.9%; in experiment [3], -5.2%; in experiment [4], -20.6%; in experiment [5] it was -9.6%; in experiment [6] it was -5.15%.
Consider `NC(CC(=O)O)CC(=O)O`, for which the growth inhibition in experiment [1] was 12.9%; in experiment [2], 2.6%; in experiment [3], 1.8%; in experiment [4], 14.7%; in experiment [5] it was 5.65%; in experiment [6], 17.8%.
